Reference: PubChem BioAssay (NCI)
The panel holds about 79,000 compounds, 15% with a hit somewhere; the sample as a whole holds those more often. Active and inactive are the calls of the source. Rule as the data show it: active = growth inhibition above about 70%; inactive = the rest.

Experiments:
[1] = NCI Yeast Anticancer Drug Screen. Data for the rad52 strain (AID 147);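 also: 0% = growth of vehicle-treated control cultures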; settings: S. cerevisiae rad52 mutant growth inhibition, hits give high values
In short: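 Inhibition of yeast growth, referenced to vehicle controls, was the measured output for a strain with defective DNA damage repair.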

[2] = NCI Yeast Anticancer Drug Screen. Data for the rad50EPP+ strain (AID 151);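 also: 0% = growth of vehicle-treated control cultures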; settings: S. cerevisiae rad50 mutant strain, hits give high values
In short: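 Genetically defined yeast (rad50EPP+, DNA damage repair alteration) is grown with compound, and inhibition of growth is expressed relative to vehicle-treated controls.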

[3] = NCI Yeast Anticancer Drug Screen. Data for the rad50 strain (AID 155);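 also: 0% = growth of vehicle-only cultures of the same strain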; settings: S. cerevisiae rad50 strain growth inhibition, hits give high values
In short: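 Inhibition values express reduced yeast growth in compound-treated cultures relative to vehicle-treated controls.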

[4] = NCI Yeast Anticancer Drug Screen. Data for the mec2-1 strain (AID 157); settings: S. cerevisiae mec2-1 strain, hits give high values
In short: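 Each compound was tested on mec2-1 yeast, a strain altered in DNA damage repair or cell cycle control. Growth inhibition is reported relative to vehicle.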

[5] = NCI Yeast Anticancer Drug Screen. Data for the rad14 strain (AID 159);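 also: 0% = growth of vehicle-treated control cultures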; settings: S. cerevisiae rad14 strain growth inhibition, hits give high values
In short: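 A mutant yeast strain defective in DNA damage repair is treated with compound; inhibition of its growth is scored against untreated, vehicle-exposed cultures.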

[6] = NCI Yeast Anticancer Drug Screen. Data for the sgs1 mgt1 strain (AID 161);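 also: 0% = growth of cultures given vehicle only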; settings: S. cerevisiae sgs1 mgt1 strain, hits give high values
In short: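 Mutant yeast exposed to compound; growth scored against vehicle-only wells.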

[7] = NCI Yeast Anticancer Drug Screen. Data for the CLN2oe strain (AID 163);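 also: 0% = growth of vehicle-only control cultures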; settings: S. cerevisiae CLN2oe strain, hits give high values
In short: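 First, the altered yeast strain was treated with each compound; second, its growth was measured; finally, inhibition was derived by comparison with vehicle controls.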

[8] = NCI Yeast Anticancer Drug Screen. Data for the cln2 rad14 strain (AID 165);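 also: 0% = growth equal to vehicle treated cultures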; settings: S. cerevisiae cln2 rad14 strain, hits give high values
In short: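 Test compounds were added to cln2 rad14 yeast cultures; inhibition of growth was then determined by comparison with vehicle treatment.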

[9] = NCI Yeast Anticancer Drug Screen. Data for the bub3 strain (AID 167); settings: S. cerevisiae bub3 mutant strain, hits give high values
In short: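 Steps: expose the mutant yeast strain to compound; grow alongside vehicle-treated cultures; measure growth; express inhibition against the vehicle cultures.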

[10] = NCI Yeast Anticancer Drug Screen. Data for the wt2 strain (AID 169);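 also: 0% = growth of vehicle-treated yeast cultures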; settings: S. cerevisiae wt2 strain growth inhibition, hits give high values
In short: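 The panel's yeast strains carry defined changes in DNA repair or cell cycle genes. Each strain is grown with compound, and growth loss is scored relative to vehicle.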

[11] = NCI Yeast Anticancer Drug Screen. Data for the mlh1 strain (AID 171);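 also: 0% = growth of vehicle-treated control cultures of the same strain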; settings: S. cerevisiae mlh1 strain growth inhibition, hits give high values
In short: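 Inhibition values reflect reduced yeast growth in the presence of compound, referenced to vehicle controls, using a strain chosen for its alteration in DNA repair or cell cycle control.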

[12] = NCI Yeast Anticancer Drug Screen. Data for the sgs1 strain (AID 173);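 also: 0% = growth of vehicle-only control cultures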; settings: S. cerevisiae sgs1 mutant, hits give high values
In short: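 Vehicle-treated cultures served as reference for growth inhibition of a yeast strain altered in DNA damage repair or cell cycle control after compound exposure.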

[13] = NCI Yeast Anticancer Drug Screen. Data for the mlh1 rad18 strain (AID 175); settings: S. cerevisiae mlh1 rad18 strain growth inhibition, hits give high values
In short: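 Inhibition values reflect reduced growth of mutant yeast versus vehicle-treated controls following compound exposure; the mutations affect DNA damage repair.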

[14] = NCI Yeast Anticancer Drug Screen. Data for the rad18 strain (AID 177); settings: S. cerevisiae rad18 mutant growth inhibition, hits give high values
In short: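 Steps: expose repair-mutant yeast to compound; measure growth; express as inhibition relative to vehicle control.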

[15] = NCI Yeast Anticancer Drug Screen. Data for the wt1 strain (AID 149);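 also: 0% = growth of vehicle-treated wt1 cultures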; settings: S. cerevisiae wt1 strain (SPY 50644) growth inhibition, hits give high values
In short: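 Compounds are added to wt1 yeast cultures. Growth is then measured. Inhibition is expressed relative to vehicle-treated controls.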

[16] = at 5.0 µM (retest, dose inferred, filed as 0.5)
[17] = at 50.0 µM (retest, dose inferred, filed as 5.0)

Measured: growth inhibition

N#C/C(=C1C=C/C(=N/O)c2ccccc2/1)c1ccccc1
inactive: [1]; at 1.2 µM -1% | [1]; at 3.7 µM -1% | [1]; at 11.0 µM 1% | [2]; at 1.2 µM 7% | [2]; at 3.7 µM 13% | [2]; at 11.0 µM 16% | [2]; at 33.0 µM 36% | [2]; at 100.0 µM 35% | [3]; at 1.2 µM 2% | [3]; at 3.7 µM 1% | [3]; [16] 47% | [3]; at 11.0 µM 4% | [4]; at 1.2 µM -3% | [4]; at 3.7 µM -8% | [4]; [16] 24% | [4]; at 11.0 µM -8% | [4]; at 33.0 µM 52% | [4]; at 100.0 µM 49% | [5]; at 1.2 µM -3% | [5]; at 3.7 µM -6% | [5]; at 11.0 µM -3% | [5]; at 33.0 µM 55% | [6]; [16] 60% | [7]; at 1.2 µM -5% | [7]; at 3.7 µM -6% | [7]; at 11.0 µM -6% | [7]; at 33.0 µM 49% | [7]; at 100.0 µM 62% | [8]; [16] 8% | [9]; at 1.2 µM -6% | [9]; at 3.7 µM -10% | [9]; [16] 49% | [9]; at 11.0 µM -8% | [9]; at 33.0 µM 42% | [9]; at 100.0 µM 50% | [10]; at 1.2 µM -4% | [10]; at 3.7 µM -5% | [10]; at 11.0 µM -4% | [10]; at 33.0 µM 49% | [10]; at 100.0 µM 36% | [11]; at 1.2 µM -1% | [11]; at 3.7 µM -2% | [11]; at 11.0 µM 1% | [11]; at 100.0 µM 57% | [12]; at 1.2 µM -2% | [12]; at 3.7 µM -2% | [12]; at 11.0 µM 1% | [12]; at 100.0 µM 66% | [13]; [16] 49% | [14]; at 1.2 µM -1% | [14]; at 3.7 µM 3% | [14]; at 11.0 µM -1%
active: [1]; at 33.0 µM 84% | [1]; at 100.0 µM 71% | [3]; at 33.0 µM 92% | [3]; [17] 97% | [3]; at 50.0 µM 96.6% | [3]; at 100.0 µM 87% | [4]; [17] 97% | [4]; at 50.0 µM 98% | [5]; at 100.0 µM 71% | [6]; [17] 97% | [6]; at 50.0 µM 96.6% | [8]; [17] 97% | [8]; at 50.0 µM 95.8% | [9]; [17] 95% | [9]; at 50.0 µM 97.7% | [11]; at 33.0 µM 73% | [12]; at 33.0 µM 95% | [13]; [17] 96% | [13]; at 50.0 µM 91.5% | [14]; at 33.0 µM 88% | [14]; at 100.0 µM 80%

COCCCN(Cc1cc(OC)c(OC)c(OC)c1)C(=S)Nc1cccc(Cl)c1
inactive: [1]; at 1.2 µM 20% | [1]; at 3.7 µM 12% | [1]; at 11.0 µM 7% | [1]; at 33.0 µM 23% | [1]; at 100.0 µM 46% | [2]; at 1.2 µM -12% | [2]; at 3.7 µM -21% | [2]; at 11.0 µM -28% | [2]; at 33.0 µM -6% | [2]; at 100.0 µM -9% | [3]; at 1.2 µM -24% | [3]; at 3.7 µM -13% | [3]; [16] 43% | [3]; at 11.0 µM -14% | [3]; at 33.0 µM -8% | [3]; [17] 69% | [3]; at 50.0 µM 22.7% | [3]; at 100.0 µM 40% | [4]; at 1.2 µM -12% | [4]; at 3.7 µM 4% | [4]; [16] 51% | [4]; at 11.0 µM -19% | [4]; at 33.0 µM -18% | [4]; [17] 56% | [4]; at 50.0 µM -9.3% | [4]; at 100.0 µM 20% | [5]; at 1.2 µM -28% | [5]; at 3.7 µM -7% | [5]; at 11.0 µM -32% | [5]; at 33.0 µM -32% | [5]; at 100.0 µM 15% | [6]; [16] -32% | [6]; [17] 4% | [6]; at 50.0 µM 24.4% | [7]; at 1.2 µM 0% | [7]; at 3.7 µM -9% | [7]; at 11.0 µM -30% | [7]; at 33.0 µM -26% | [7]; at 100.0 µM 1% | [8]; [16] 41% | [8]; [17] 46% | [8]; at 50.0 µM 17.4% | [11]; at 1.2 µM 0% | [11]; at 3.7 µM -19% | [11]; at 11.0 µM -38% | [11]; at 33.0 µM -30% | [11]; at 100.0 µM 31% | [12]; at 1.2 µM -20% | [12]; at 3.7 µM -22% | [12]; at 11.0 µM -21% | [12]; at 33.0 µM -16% | [12]; at 100.0 µM 36% | [13]; [16] 46% | [13]; [17] 67% | [13]; at 50.0 µM 19.2% | [14]; at 1.2 µM -17% | [14]; at 3.7 µM -25% | [14]; at 11.0 µM -17% | [14]; at 33.0 µM -15% | [14]; at 100.0 µM 27%

S=c1cn[nH]c2ccc(Br)cc12
active: [2]; at 33.0 µM 70% | [2]; at 100.0 µM 83% | [3]; at 33.0 µM 78% | [3]; at 100.0 µM 85% | [7]; at 100.0 µM 76% | [9]; at 50.0 µM 77% | [9]; at 100.0 µM 72% | [11]; at 100.0 µM 73% | [12]; at 100.0 µM 85% | [13]; [17] 75% | [13]; at 50.0 µM 85.6% | [14]; at 33.0 µM 86% | [14]; at 100.0 µM 89%
inactive: [15]; at 1.2 µM -5% | [15]; at 3.7 µM -6% | [15]; at 11.0 µM -11% | [15]; at 33.0 µM 1% | [15]; at 100.0 µM 43% | [2]; at 1.2 µM -2% | [2]; at 3.7 µM -1% | [2]; at 11.0 µM 17% | [3]; at 1.2 µM -3% | [3]; at 3.7 µM -9% | [3]; [16] -152% | [3]; at 11.0 µM 13% | [3]; [17] 66% | [3]; at 50.0 µM 69.5% | [4]; at 1.2 µM 2% | [4]; at 3.7 µM -3% | [4]; [16] -53% | [4]; at 11.0 µM -6% | [4]; at 33.0 µM 8% | [4]; [17] -9% | [4]; at 50.0 µM 56.3% | [4]; at 100.0 µM 53% | [5]; at 1.2 µM 2% | [5]; at 3.7 µM 4% | [5]; at 11.0 µM 5% | [5]; at 33.0 µM 30% | [5]; at 100.0 µM 62% | [6]; [16] -58% | [6]; [17] 61% | [6]; at 50.0 µM 68.9% | [7]; at 1.2 µM -4% | [7]; at 3.7 µM -4% | [7]; at 11.0 µM -5% | [7]; at 33.0 µM 40% | [8]; [16] -68% | [8]; [17] -20% | [8]; at 50.0 µM 35.9% | [9]; at 1.2 µM -12% | [9]; at 3.7 µM -9% | [9]; [16] -79% | [9]; at 11.0 µM -12% | [9]; at 33.0 µM 52% | [9]; [17] 60% | [10]; at 1.2 µM -4% | [10]; at 3.7 µM -3% | [10]; at 11.0 µM -5% | [10]; at 33.0 µM 20% | [10]; at 100.0 µM 40% | [11]; at 1.2 µM 4% | [11]; at 3.7 µM -7% | [11]; at 11.0 µM -5% | [11]; at 33.0 µM 46% | [12]; at 1.2 µM -2% | [12]; at 3.7 µM -6% | [12]; at 11.0 µM -5% | [12]; at 33.0 µM 61% | [13]; [16] -109% | [14]; at 1.2 µM 0% | [14]; at 3.7 µM 2% | [14]; at 11.0 µM 26%
